# Test results published in PubChem BioAssay (NCATS).
# Records with an inconclusive call do not appear. Unmarked numbers belong to inactive results. Activity calls are given as the source filed them. Unless noted, the call rests on the fitted dose curve.
# Experiments:
# [1] = Cell Viability - BJ (AID 421); settings: BJ fibroblast viability, qHTS;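 further: potency means the concentration at half of the fitted maximal effect; cells exposed to compound for 40 hours at 37 °C before readout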
# Procedure, shortened: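 Cytotoxicity in human BJ foreskin fibroblasts is scored as loss of cellular ATP after a 40-hour exposure, measured by luciferase luminescence. Controls are DMSO and 100 uM tamoxifen.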
# [2] = Cell Viability - Jurkat (AID 426;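 active means dose-dependent loss of cell ATP signal giving a full or clear fitted curve, ranked by lower potency value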;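 further: potency means the concentration at half of the fitted maximal effect; cells exposed to compound for 40 hours at 37 °C before ATP read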); settings: qHTS
# Procedure, shortened: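 Seed 5000 Jurkat E6-1 cells/well; add compound; incubate 40 hr at 37 °C; add CellTiter-Glo; wait 20 min at room temperature; read luminescence. Fit concentration-response with Hill equation for AC50.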
# [3] = Cell Viability - Hek293 (AID 427;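 active means compounds whose dose-response curve shows a full or clear partial loss of cell viability, called from curve shape rather than a numeric limit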;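 further: potency means the concentration at half of the fitted maximal effect; cells exposed to compound for 40 hours at 37 °C before reading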); settings: qHTS
# Procedure, shortened: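 qHTS, human embryonic kidney (adenovirus-transformed) cells; 40 hr cpd, 37 °C; CellTiter-Glo ATP luminescence. Norm: DMSO = 0, 100 uM tamoxifen = 100% inhibition. Hill-fit AC50.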
# [4] = Cell Viability - HepG2 (AID 433); settings: qHTS;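 further: potency means the concentration at half of the fitted maximal effect; cells exposed to compound for 40 hours; potency for ATP loss meaning cytotoxicity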
# Procedure, shortened: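 HepG2 cells, 1500 per well, treated 40 hr at 37 °C in complete medium; viability from intracellular ATP by CellTiter-Glo luminescence. Normalized to DMSO and 100 uM tamoxifen; AC50 from Hill fit of qHTS concentration-response.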
# [5] = Cell Viability - MRC5 (AID 434); settings: MRC5 lung fibroblast viability, qHTS;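 further: potency means the concentration at half of the fitted maximal effect; cells exposed to compound for 40 hours at 37 °C; potency reflects cytotoxicity seen as loss of intracellular ATP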
# Procedure, shortened: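 qHTS cytotoxicity in human lung fibroblast MRC5 cells; 40 hr treatment, 37 °C; cellular ATP by luciferase luminescence; DMSO = 0%, 100 uM tamoxifen = 100% inhibition; Hill-fit AC50.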
# [6] = Cell Viability - SK-N-SH (AID 435); settings: SK-N-SH neuroblastoma cell viability qHTS;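 further: potency means the concentration at half of the fitted maximal effect; compound exposure lasted 40 h at 37 °C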
# Procedure, shortened: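 SK-N-SH neuroblastoma cells (1500/well) treated 40 h at 37 °C in complete medium; viability read as cellular ATP by CellTiter-Glo luminescence. Normalized to DMSO and 100 uM tamoxifen; AC50 from Hill fits of qHTS concentration-response.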
# [7] = Cell Viability - N2a (AID 540; active means well fitted curve in the direction sought with a large enough effect; an effect the other way counts as inactive or inconclusive;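 further: cells exposed to compound for 40 h at 37 °C; plate controls were DMSO alone for no effect and tamoxifen control for full effect; nearly all actives have a fitted effect of over 45% in size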); settings: N2a mouse neuroblastoma cell viability; activity change, negative = cytotoxicity: at 92.2 µM (top of the series)
# Procedure, shortened: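 First, 1500 N2a cells per well incubate 5 hr at 37 °C; next, compounds are added and incubated 40 hr at 37 °C; finally CellTiter-Glo is added and luminescence read after 20 min, with AC50 derived by Hill modeling.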
# [8] = Cell Viability - NIH 3T3 (AID 541; active means well fitted curve in the direction sought with a large enough effect; an effect the other way counts as inactive or inconclusive;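 further: cells exposed to compound for 40 hours; nearly all actives have a fitted effect of over 25% in size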; further: potency means the concentration at half of the fitted maximal effect;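 on activity change, negative = cytotoxicity: plate controls were DMSO alone for no effect and tamoxifen positive control for full effect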); settings: NIH 3T3 cell viability, qHTS; activity change, negative = cytotoxicity: at 92.2 µM (top of the series)
# Procedure, shortened: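 AC50 values reflect concentration-dependent loss of intracellular ATP in NIH 3T3 cells after 40 hr treatment in complete culture medium, quantified by luciferase-based luminescence.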
# [9] = Cell Viability - HUV-EC-C (AID 542; active means well fitted curve in the direction sought with a large enough effect; an effect the other way counts as inactive or inconclusive;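 further: cells exposed to compound for 40 hours; on the % scale 0 is the no-effect control and ±100 the full control effect; nearly all actives have a fitted effect of over 35% in size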); settings: HUV-EC-C endothelial cell viability, qHTS; series mostly up to 92.2 µM
# Procedure, shortened: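 Decrease in cellular ATP, quantified by luciferase luminescence, reflects toxicity in normal human vascular endothelial HUV-EC-C cells given compound for 40 hr in complete culture medium. Values are AC50s from concentration-response curves.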
# [10] = molecular target: Mitogen-activated protein kinase 10 (Mus musculus) (UniProt Q61831); test: JNK3 AlphaScreen Assay (AID 530; active means well fitted curve in either direction with a large enough effect, not every such curve was filed as active;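 further: kinase came from lysate of stimulated human HepG2 cells; signal reports phosphorylation of biotinylated GST-cJun 1-79 at Ser73 with 10 µM ATP; on the % scale 0 is the no-effect control and ±100 the full control effect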); settings: JNK3 lysate, c-Jun phosphorylation; series mostly up to 57.1 µM
# Procedure, shortened: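 Room-temperature AlphaScreen kinase assay; pre-activated HepG2 lysate as JNK3 source, biotin-GST-cJun(1-79) substrate, 10 uM ATP, compound 15 min preincubation.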
SMILES,Potency [1] [µM],Potency [2] [µM],Potency [3] [µM],Potency [4] [µM],Potency [5] [µM],Potency [6] [µM],"activity change, negative = cytotoxicity [7] [%]",Potency [8],Potency [9],outcome [10]
Cc1cccc(C(=O)O)c1,> 92,> 92,> 92,> 92,> 92,> 92,-7,inactive,inactive,
CC(=O)OCCC(C)C,> 92,> 92,> 92,> 92,> 92,,-1.72,inactive,inactive,inactive
CC(C)C(C)C,> 92,> 92,> 92,> 92,> 92,,5.14,inactive,inactive,inactive
CC(C)Nc1ccccc1,> 92,> 92,> 92,> 92,> 92,,-9.13,inactive,,inactive
Cc1cccc2cccnc12,> 92,> 92,> 92,> 92,> 92,> 92,-0.348,inactive,inactive,
NC(=O)c1ccccc1[N+](=O)[O-],> 92,> 92,> 92,> 92,> 92,,-5.05,inactive,inactive,inactive
CO[Si](CCCNCCC[Si](OC)(OC)OC)(OC)OC,> 92,> 92,> 92,> 92,> 92,> 92,-27,,inactive,
CCOCCO,> 92,> 92,> 92,> 92,> 92,,-17.9,inactive,inactive,inactive
CC(=O)OCc1ccco1,> 92,> 92,> 92,> 92,> 92,,-7.42,inactive,inactive,inactive
CC1CCCO1 (stereo unspecified),> 92,> 92,> 92,> 92,> 92,,-13.8,inactive,inactive,inactive
CCCCC(CC)CNCC(CC)CCCC (stereo unspecified),> 92,> 92,> 92,> 92,> 92,> 92,-7.79,inactive,inactive,
CCNc1ccccc1,> 92,> 92,> 92,> 92,> 92,,2.42,inactive,inactive,inactive
CCCCCCCCC/C=C/CC1CC(=O)OC1=O (stereo unspecified),> 92,> 92,> 92,> 92,> 92,,11.9,inactive,inactive,inactive
c1ccsc1,> 92,> 92,> 92,> 92,> 92,,-9.01,inactive,inactive,inactive
Cc1ccccc1Br,> 92,> 92,> 92,> 92,> 92,,-5.14,inactive,inactive,inactive
Cc1cscn1,> 92,> 92,> 92,> 92,> 92,> 92,6.1,,inactive,
O=C(O)CN(CC(=O)O)CC(=O)O,> 92,> 92,> 92,> 92,> 92,,-5.01,inactive,,inactive
CC/C(C)=N/O,> 92,> 92,> 92,> 92,> 92,> 92,3.53,inactive,inactive,

SMILES,Potency [1] [µM],Potency [2] [µM],Potency [3] [µM],Potency [4] [µM],Potency [5] [µM],Potency [6] [µM],"activity change, negative = cytotoxicity [7] [%]",Potency [8],Potency [9],outcome [10]
CC(=O)c1ccccc1[N+](=O)[O-],> 92,> 92,> 92,> 92,> 92,> 92,-16.5,inactive,inactive,
COc1ccc(N)c(C)c1,> 92,> 92,> 92,> 92,> 92,,11.2,inactive,inactive,inactive
CCOC(=O)OCC,> 92,> 92,> 92,> 92,> 92,> 92,-11.2,inactive,inactive,
CN(C)CCCNCCCN,> 92,> 92,> 92,> 92,> 92,,1.31,12.6 µM (active),inactive,inactive
N#CC1(O)CCCCC1,> 92,> 92,> 92,> 92,> 92,,14.1,inactive,inactive,inactive
O=C1CCC(=O)O1,> 92,> 92,> 92,> 92,> 92,,2.23,inactive,inactive,inactive
C(=C/c1ccccc1)/c1ccccc1,> 92,> 92,> 92,> 92,> 92,,-0.717,inactive,inactive,inactive
Cc1ccc(C#N)cc1,> 92,> 92,> 92,> 92,> 92,,6,inactive,inactive,inactive
Nc1cc([N+](=O)[O-])ccc1C(=O)O,> 92,> 92,> 92,> 92,> 92,> 92,7.91,,inactive,
OC(CCl)CCl,> 92,> 92,> 92,> 92,> 92,> 92,-4.88,,inactive,
COc1ccc(OC)cc1,> 92,> 92,> 92,> 92,> 92,> 92,0.243,inactive,inactive,
CC(C)Cc1nccs1,> 92,> 92,> 92,> 92,> 92,> 92,2.65,inactive,inactive,
N#CCc1ccccc1[N+](=O)[O-],> 92,> 92,> 92,> 92,> 92,,-1.71,,,inactive
Cc1cc(C)c(N)cc1C,> 92,> 92,> 92,> 92,> 92,,-1.04,inactive,inactive,inactive
Cc1cc(C)cc(O)c1,> 92,> 92,> 92,> 92,> 92,,-1.73,inactive,inactive,inactive
Cc1ccco1,> 92,> 92,> 92,> 92,> 92,,0.379,inactive,inactive,inactive
NS(=O)(=O)O,> 92,> 92,> 92,> 92,> 92,,-0.868,inactive,inactive,inactive
Nc1nc2ccccc2[nH]1,> 92,> 92,> 92,> 92,> 92,,-3.92,inactive,inactive,inactive
